Several values for one entry are separate records, joined by “and”; a condition that tells them apart may be missing. Equal values may be shown once. Records with an inconclusive call do not appear. Where a call stands in place of a potency, no number is given. A structure can be active in one record and inactive in another. Activity calls are given as the source filed them. Calls follow the shape of the full dose curve.
Potency is read from the fitted curve at half-maximal effect.

5-hydroxytryptamine receptor 2A (Homo sapiens), sequence (P28223 whole entry, looked up): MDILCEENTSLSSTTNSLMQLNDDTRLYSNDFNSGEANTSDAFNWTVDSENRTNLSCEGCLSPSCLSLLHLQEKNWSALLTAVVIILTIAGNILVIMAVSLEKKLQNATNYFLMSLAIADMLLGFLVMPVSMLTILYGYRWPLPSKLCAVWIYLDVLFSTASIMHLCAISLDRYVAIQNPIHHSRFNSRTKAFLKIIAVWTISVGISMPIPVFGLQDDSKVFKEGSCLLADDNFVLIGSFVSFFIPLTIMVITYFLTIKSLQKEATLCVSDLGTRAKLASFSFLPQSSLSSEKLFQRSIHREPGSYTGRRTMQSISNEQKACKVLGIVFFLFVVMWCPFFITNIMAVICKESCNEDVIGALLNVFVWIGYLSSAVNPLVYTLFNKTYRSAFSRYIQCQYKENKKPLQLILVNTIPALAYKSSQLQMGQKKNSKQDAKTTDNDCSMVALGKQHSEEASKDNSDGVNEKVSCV

This assay deals with 5-hydroxytryptamine receptor 2A (Homo sapiens) (UniProt P28223). The experiment in a line: 5-hydroxytryptamine receptor 2A (HTR2A) small molecule agonists, cell-based qHTS assay (AID 1963587). Also: nearly all actives have a fitted effect of over 30% in size. Conditions: HTR2A-CHO cells, calcium flux fluorescence, agonist mode; series mostly up to 76.8 µM. An excerpt:
National Center for Advancing Translational Sciences [NCATS]
Division of Preclinical Innovation [DPI]
U.S. Environmental Protection Agency [EPA]
National Institutes of Environmental Health Sciences [NIEHS]
National Toxicology Program [NTP]
U.S. Food and Drug Administration [FDA]
The HTR2A receptor is a subtype of the 5-HT2 receptor that belongs to the serotonin receptor family and is a G protein-coupled receptor (GPCR). The HTR2A-CHO cell line stably expressing human 5-hydroxytryptamine receptor 2A (HTR2A) can be used for screening agonists of interactions between 5-HT2 and its ligands. The HTR2A-CHO calcium flux assay is a homogeneous fluorescence-based assay for detecting the intracellular calcium level using FDSS kinetic plate reader system.
HTR2A-CHO cells were dispensed at 2000 cells/3uL/well in 1536-well black-clear bottom plates using a Multidrop Dispenser. After the assay plates were incubated at a 37 C/5% CO2 incubator for 18 h, 3 uL of Dye Loading Buffer was transferred to the assay plate by a Flying Reagent Dispenser. The assay plates were incubated at 37 C for 1h. For agonist mode, 23 nL of compounds dissolved in DMSO, positive controls or DMSO only was transferred to the assay plate by a pin tool. The fluorescence intensity in the plates was measured using FDSS 7000EX kinetic plate reader for 2 min at 1 sec intervals.
On the technique in general: In qHTS, concentration-response curves come from the screen itself.
For the molecule `NC(=O)c1ccc([N+](=O)[O-])cc1Cl`, the Potency result is “inactive”.

With `O=C1Cc2cc(Cl)ccc2N1`, the Potency result is “inactive”.

`CC(=O)CC(=O)Nc1ccccc1C`: the Potency result is “inactive”.

As for `CCCCOCCOCCOCCO`, the Potency entry was “inactive”.

`COCCOCCOCCOCCOC`: the Potency entry is “inactive”.

As to `Cc1ccc(C)cc1`, the Potency entry is “inactive”.

As to `Cc1ccc(C2OC[C@@H]3OC(c4ccc(C)cc4)O[C@H]([C@H](O)CO)[C@@H]3O2)cc1` (stereo not given in full), the Potency result is “inactive”.

For `CCC(=O)OCc1ccccc1`, the Potency entry was “inactive”.

In the case of `Cc1ccc2c(ccc3ccccc32)c1`, the Potency entry is “inactive”.

In the case of `CCCCC(CC)COC(=O)CC(C(=O)OCC(CC)CCCC)S(=O)(=O)O` (stereo not given), the Potency is 42 µM (active) and 43.6 µM (active).

Regarding `CC1(C)C(C=C(Cl)Cl)C1C(=O)OCc1cccc(Oc2ccccc2)c1` (stereo not given), the Potency entry is “inactive”.

On to `CC1(C)[C@@H]2CC[C@]3(C2)[C@@H]1C(=O)CCC3(C)C`, for which the Potency entry is “inactive”.

Turning to `O=Cc1cc2ccccc2o1`, the Potency entry was “inactive”.

Regarding `COc1ccc2cc1Oc1cc3c(cc1OC)CC[N+](C)(C)[C@H]3Cc1ccc(cc1)Oc1c(OC)c(OC)cc3c1[C@@H](C2)[N+](C)(C)CC3`, the Potency result is “inactive”.

Consider `CN(C)c1cc(NC(=O)CNC(C)(C)C)c(O)c2c1C[C@H]1C[C@H]3[C@H](N(C)C)C(=O)C(C(N)=O)=C(O)[C@@]3(O)C(=O)C1=C2O`, for which the Potency entry is “inactive”.

Take `CC1CC(O)CC(C)(C)C1` (stereo not given): the Potency result was “inactive”.

As for `N[C@@H](Cc1c[nH]c2ccccc12)C(=O)O`, the Potency was 34.7 µM (active) and inactive.

With `CC1(C)C(=O)N(Br)C(=O)N1Cl`, the Potency entry was “inactive”.

As for `CCn1cc(C(=O)O)c(=O)c2cnc(N3CCNCC3)nc21`, the Potency entry was “inactive”.

For the molecule `Cc1ccc2n[nH]nc2c1`, the Potency entry was “inactive”.

Take `Cc1ccccc1C(=O)N1CC/C(=N\OS(=O)(=O)O)c2ccc(Cl)cc21`: the Potency result was “inactive”.

On to `CCOC(=O)c1cccc(N)c1`, for which the Potency result was “inactive”.

Regarding `Nc1cccc(N)n1`, the Potency entry was “inactive”.

As to `CC(C=O)c1ccccc1` (stereo not given), the Potency entry is “inactive”.

For `CC1=CCC(=O)O1`, the Potency entry was “inactive”.

As for `CCc1ccc(C)nc1`, the Potency entry was “inactive”.

Turning to `CCC(CO)(CO)CO`, the Potency entry was “inactive”.

For the molecule `CCC1COC(=O)O1` (stereo not given), the Potency entry was “inactive”.

In the case of `Cc1ccc(C)o1`, the Potency result is “inactive”.

On to `C=CCCC=C`, for which the Potency entry is “inactive”.

As to `Oc1ccc(Cl)cc1Sc1cc(Cl)ccc1O`, the Potency result was “inactive”.

In the case of `c1ccc2cnncc2c1`, the Potency result was “inactive”.

As for `CNCCS(=O)(=O)O`, the Potency result is “inactive”.

As to `c1ccc(CCc2ccccc2)cc1`, the Potency entry was “inactive”.

Take `CO[Si](CCCCl)(OC)OC`: the Potency entry is “inactive”.

As for `CSc1ccc(C(=O)c2[nH]c(=O)[nH]c2C)cc1`, the Potency result was “inactive”.

For the molecule `OCCCC1CCCCC1`, the Potency result was “inactive”.

Regarding `CC(=N\O)/C(C)=N/O`, the Potency entry was “inactive”.

`N#CC1(O)CCCCC1`: the Potency result was “inactive”.

With `CC(C)(O)C(=O)c1ccc(OCCO)cc1`, the Potency entry was “inactive”.

The values are drawn from PubChem BioAssay (Tox21).
